{"source": "PubChem BioAssay AID504329", "about": "(Southern Research Specialized Biocontainment Screening …, 2011)", "note": "Several values for one entry are separate records, joined by “and”; a condition that tells them apart may be missing. Identical values can stand only once. Hit rate of the full screen: of about 340,000 compounds, about 1,000 (0.29%) were called active. A selection follows. Results with a measured potency or affinity are listed apart. Unmarked numbers belong to inactive results. No stated cut-off is given here; in the data, inconclusive means inhibition above about 27% without an active follow-up result; inactive means below that."}
{"assay": "NS1A inhibition, H1N1 influenza, cell based functional assay (AID 504329)", "conditions": "percent inhibition, at 12.5 µM, active compounds read high"}
{"compound": "CC(C)n1nnnc1SCC(=O)NNC(=O)C1CCCCC1", "inhibition": "-0.25%"}
{"compound": "COC(=O)[C@@H]1C[C@@]2(O)[C@@H](O)[C@@H](O)[C@@H](O)C[C@H]2N1CC1CCCCC1", "inhibition": "-4.19%"}
{"compound": "CCCCn1c(N)c(N(C(=O)CSc2nnnn2-c2ccccc2C)C2CCCC2)c(=O)[nH]c1=O", "inhibition": "-10.4%"}
{"compound": "CC1CC(C)CN(C(=O)COc2ccc([N+](=O)[O-])cc2Cl)C1", "note": "(stereo not given)", "inhibition": "0.5%"}
{"compound": "CSCCC(NC(=O)c1ccccc1)C(=O)OCC(=O)Nc1ccc(C)c(Cl)c1", "note": "(stereo not given)", "inhibition": "0.6%"}
{"compound": "COc1ccc(OCc2nnc(SCC(N)=O)n2-c2ccccc2OC)cc1", "inhibition": "-0.95%"}
{"compound": "O=S(=O)(c1ccc(Cl)cc1)N1CCN(Cc2ccc(O)c3ncccc23)CC1", "inhibition": "19.8%"}
{"compound": "Oc1ccc2ccccc2c1CN1CCN(c2ccccc2)CC1", "inhibition": "0.87%"}
{"compound": "Oc1ccc(COCc2ccccc2)c2cccnc12", "inhibition": "22.4%"}
{"compound": "O=[N+]([O-])c1cc2c(cc1CN1CCN(c3ccccc3)CC1)OCO2", "inhibition": "1.15%"}
{"compound": "c1ccc(N2CCN(Cc3ccnc4ccccc34)CC2)cc1", "inhibition": "-0.44%"}
{"compound": "O=[N+]([O-])c1cc(Cl)c(O)c2ncccc12", "inhibition": "-6.45%"}
{"compound": "COc1ccc(C2C(C(=O)Nc3cc(C)on3)c3ccccc3C(=O)N2C)cc1", "note": "(stereo not given)", "inhibition": "7.42%"}
{"compound": "CCCCNS(=O)(=O)c1cc(-c2nn(C)c(=O)c3ccccc23)ccc1C", "inhibition": "-6.29%"}
{"compound": "CC(=O)N1N=C(c2ccc(Br)cc2)OC12CCCC2", "inhibition": "-0.33%"}
{"compound": "C=CCSc1nc(N)c(C(=O)Nc2ccccc2OC)cc1C(=O)Nc1ccccc1", "inhibition": "6.7%"}
{"compound": "COc1ccccc1NC(=O)c1c(N=Cc2c(O)ccc3ccccc23)cnn1C", "inhibition": "15.2%"}
{"compound": "Cc1cc(OCC(=O)OCC(=O)N2CCc3ccccc3C2)ccc1Cl", "inhibition": "-4.55%"}
{"compound": "Cc1ccc(C2Nc3ccccc3NC3=C2C(=O)CC(C)(C)C3)c(O)c1", "note": "(stereo not given)", "inhibition": "-4.27%"}
{"compound": "Cc1ccc(NN=C2C(=O)OC(C)(C)OC2=O)c(C)c1", "inhibition": "-14.3%"}
{"compound": "O=C(c1ccccc1F)N1CCN(C(=O)C(c2ccccc2)c2ccccc2)CC1", "inhibition": "6.85%"}
{"compound": "O=c1ccc(Cl)nn1-c1ccccc1", "inhibition": "-0.77%"}
{"compound": "CSCCC(NC(=O)COc1ccccc1)C(=O)N1CCCCC1", "note": "(stereo not given)", "inhibition": "0.87%"}
{"compound": "CC(=O)c1ccc(S(=O)(=O)NCCCC(=O)N(C)Cc2ccc3c(c2)OCO3)cc1", "inhibition": "-23.5%"}
{"compound": "CCOC(=O)C(=O)Nc1cc(C)nn1-c1nc2ccccc2[nH]1", "inhibition": "11.3%"}
{"compound": "Cc1cc(NC(=O)CC#N)n(-c2nc3ccccc3[nH]2)n1", "inhibition": "-16.5%"}
{"compound": "CCCOc1ccc(C(C)=O)cc1CSc1nc(O)cc(=O)[nH]1", "inhibition": "4.86%"}
{"compound": "COc1ccc(C(=O)NCC(=O)N2CCN(C(=O)c3ccco3)CC2)cc1", "inhibition": "-3.4%"}
{"compound": "O=C(COc1c(Br)cc(Br)cc1Br)N/N=C/c1ccco1", "inhibition": "-0.44%"}
{"compound": "CN(C)CCCNC(=O)c1ccccn1", "inhibition": "-2.43%"}
{"compound": "COc1cc(NCc2ccccc2O)c2ncccc2c1", "inhibition": "-8.87%"}
{"compound": "CN(C)CCCNc1c2ccccc2nc2ccccc12", "inhibition": "-0.82%"}
{"compound": "CN(C)CCCNC(=O)c1ccc(-c2ccccc2)cc1", "inhibition": "-6.67%"}
{"compound": "CC(C)C(=O)N1CCC(n2nccc2NC(=O)CCOc2ccccc2)CC1", "inhibition": "0.18%"}
{"compound": "COc1ccc(/C=N/NC(=O)CN2CCS(=O)(=O)CC2)cc1", "inhibition": "-0.94%"}
{"compound": "CCOC(=O)c1[nH]c2c(c1-c1ccccc1)C(=O)CC(c1ccc(OC)c(OC)c1)C2", "note": "(stereo not given)", "inhibition": "8.75%"}
{"compound": "O=C(NC(Cc1ccccc1)C(=O)O)/C(=C/c1ccccc1)NC(=O)c1ccc(Br)o1", "note": "(stereo not given)", "inhibition": "3.22%"}
{"compound": "CCCCCn1c(=NC(=O)c2cccnc2)c(C#N)cc2c(=O)n3cccc(C)c3nc21", "inhibition": "-3.21%"}
{"compound": "O=C(COC(=O)c1cccc(S(=O)(=O)NCc2ccccc2)c1)c1ccccc1", "inhibition": "3.76%"}
{"compound": "O=C(NCC(c1cccs1)N1CCOCC1)c1ccc(Cl)c(S(=O)(=O)N2CCOCC2)c1", "note": "(stereo not given)", "inhibition": "-3.43%"}
{"compound": "Nc1nonc1-n1nnc(C(=O)N/N=C/c2ccccc2Br)c1CN1CCCC1", "inhibition": "1.45%"}
{"compound": "CC1CCN(Cc2c(C(=O)N/N=C/c3ccccc3O)nnn2-c2nonc2N)CC1", "inhibition": "-0.06%"}
{"compound": "O=C(CN1C(=O)c2cccc3cccc1c23)NCC1CCCO1", "note": "(stereo not given)", "inhibition": "7.9%"}
{"compound": "Cc1[nH]c(=O)c(C#N)c(C)c1CSc1ncccn1", "inhibition": "-0.63%"}
{"compound": "S=C(Nc1ccccc1)c1ccccn1", "inhibition": "3.81%"}
{"compound": "CN(C)c1ccc(NC(=S)c2ccc3ccccc3n2)cc1", "inhibition": "5.3%"}
{"compound": "Cc1cc(C)c2oc(C(=O)N(Cc3ccccc3)C3CCS(=O)(=O)C3)cc(=O)c2c1", "note": "(stereo not given)", "inhibition": "-2.06%"}
{"compound": "CC1(C)S[C@@H]2[C@H](NC(=O)Cc3ccccc3)C(=O)N2[C@H]1C(=O)O", "inhibition": "-10.5% and 1.49%"}
{"compound": "CC1(C)SC2c3ccccc3C(=O)N2C1C(=O)O", "note": "(stereo not given)", "inhibition": "-0.07%"}
{"compound": "CC(C)C[C@H]1COCCS(=O)(=O)N1Cc1cccc(C(F)(F)F)c1", "inhibition": "-20%"}
{"compound": "O=C(NC1CCCCC1)C1CCN(c2nnnn2-c2ccccc2)CC1", "inhibition": "-1.63%"}
{"compound": "Cc1ccc(SCC(=O)NCc2ccccc2)cc1", "inhibition": "-3.04%"}
{"compound": "Cc1ccccc1NC(=O)N(C(C)C)C(C)C", "inhibition": "-12.5%"}
{"compound": "O=C(Nc1ccccc1NC(=O)NC1CCCCC1)NC1CCCCC1", "inhibition": "14%"}
{"compound": "Nc1c(NC2CCCCC2)c2ccccc2oc1=O", "inhibition": "4.37%"}
{"compound": "Cc1nc(NC(=O)c2cc3c(C)nn(-c4ccccc4)c3s2)sc1C(=O)Nc1ccccc1", "inhibition": "0.17%"}
{"compound": "COc1ccc(N2CC(C(=O)N/N=C/c3ccccc3)CC2=O)cc1", "note": "(stereo not given)", "inhibition": "-7.3%"}
{"compound": "COc1ccc(-c2cc(-c3ccccc3)[n+](C)c(-c3ccccc3)c2)cc1", "inhibition": "-1.4%"}
{"compound": "CN(c1ccc(Cl)cc1)c1cc(=O)n(C)c2ccccc12", "inhibition": "3.91%"}
{"compound": "CN(C)c1ccc(/C=C2\\SC(=O)N(CC(O)Cn3c4ccccc4c4ccccc43)C2=O)cc1", "note": "(stereo not given)", "inhibition": "-1.11%"}
{"compound": "CN(C)c1ccc(/C=N/c2cc(-c3ccccc3)nn2-c2ccccc2)cc1", "inhibition": "-1.42%"}
{"compound": "COc1ccc2c(c1)c(=O)cc(-c1ccccc1)n2C", "inhibition": "0.17%"}
{"compound": "C[n+]1c(-c2ccccc2)cc2c(=Cc3ccccc3)c3ccccc3n21", "inhibition": "-16.8%"}
{"compound": "CN(C)c1ccc(-c2n(C)c3ccccc3[n+]2C)cc1", "inhibition": "28.5%"}
{"compound": "CCCCC1(C)OC(=O)C(=Cc2ccc(N(C)C)cc2)C(=O)O1", "note": "(stereo not given)", "inhibition": "0.99%"}
